Key:
Experiment in all cases: log2 ratio of Biotin-Ahx-Ub-VS probe labelling (fragment/DMSO); higher = less target engagement (more negative = stronger competition), active = hit call of the paper (q ≤ 0.05, log2 ratio ≤ -1)
Details in all cases: compound concentration: 200 uM; treatment time: 3 h
USP34 = USP34 (UniProt Q70CQ2)
Method in brief: (§1)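 Each value is an average log2 ratio of fragment to vehicle, tested by unpaired t-test. The underlying Spectronaut label-free quantities were global-median-normalised, and only proteins with ≥2 unique peptides were included. Triplicate HEK293T lysate samples (495 µg) were exposed to fragment at 200 µM or vehicle for 3 h, then to Biotin-Ahx-Ub-VS at 0.5 µM final for 1 h, before NeutrAvidin enrichment of labelled DUBs, LysC and trypsin digestion, and diaPASEF LC-MS/MS.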

USP36 = target: T1, USP36 (UniProt Q9P275)
T1 sequence (whole entry): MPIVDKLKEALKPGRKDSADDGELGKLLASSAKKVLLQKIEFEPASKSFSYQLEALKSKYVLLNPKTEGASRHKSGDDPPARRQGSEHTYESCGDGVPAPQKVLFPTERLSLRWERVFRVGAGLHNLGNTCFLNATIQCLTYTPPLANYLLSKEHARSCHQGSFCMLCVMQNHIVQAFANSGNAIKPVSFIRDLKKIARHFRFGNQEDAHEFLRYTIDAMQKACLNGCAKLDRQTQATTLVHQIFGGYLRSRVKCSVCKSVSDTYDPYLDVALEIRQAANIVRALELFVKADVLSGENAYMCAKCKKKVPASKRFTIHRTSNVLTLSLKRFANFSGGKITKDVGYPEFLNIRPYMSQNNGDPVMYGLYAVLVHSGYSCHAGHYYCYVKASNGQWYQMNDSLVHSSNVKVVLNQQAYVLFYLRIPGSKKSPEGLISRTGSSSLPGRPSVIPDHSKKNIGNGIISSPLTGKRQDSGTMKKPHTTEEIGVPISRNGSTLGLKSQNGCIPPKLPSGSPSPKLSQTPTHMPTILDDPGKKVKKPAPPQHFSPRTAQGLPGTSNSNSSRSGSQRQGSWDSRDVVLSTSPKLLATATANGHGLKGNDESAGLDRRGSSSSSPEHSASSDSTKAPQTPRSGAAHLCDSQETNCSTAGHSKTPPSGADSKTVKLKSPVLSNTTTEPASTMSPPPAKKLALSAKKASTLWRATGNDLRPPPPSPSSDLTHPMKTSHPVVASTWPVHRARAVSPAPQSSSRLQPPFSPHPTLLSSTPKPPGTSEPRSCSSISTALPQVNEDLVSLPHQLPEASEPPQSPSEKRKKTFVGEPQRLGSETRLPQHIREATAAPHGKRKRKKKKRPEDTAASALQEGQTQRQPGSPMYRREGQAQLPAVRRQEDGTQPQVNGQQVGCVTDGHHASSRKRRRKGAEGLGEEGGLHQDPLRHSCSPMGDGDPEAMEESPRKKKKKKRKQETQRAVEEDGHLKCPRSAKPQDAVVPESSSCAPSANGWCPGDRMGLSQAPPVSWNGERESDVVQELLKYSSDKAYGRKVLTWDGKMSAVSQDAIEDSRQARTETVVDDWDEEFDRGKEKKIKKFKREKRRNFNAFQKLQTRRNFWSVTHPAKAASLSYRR
Method in brief: as §1

USP38 = target: T2, USP38 (UniProt Q8NB14)
T2 sequence (whole entry): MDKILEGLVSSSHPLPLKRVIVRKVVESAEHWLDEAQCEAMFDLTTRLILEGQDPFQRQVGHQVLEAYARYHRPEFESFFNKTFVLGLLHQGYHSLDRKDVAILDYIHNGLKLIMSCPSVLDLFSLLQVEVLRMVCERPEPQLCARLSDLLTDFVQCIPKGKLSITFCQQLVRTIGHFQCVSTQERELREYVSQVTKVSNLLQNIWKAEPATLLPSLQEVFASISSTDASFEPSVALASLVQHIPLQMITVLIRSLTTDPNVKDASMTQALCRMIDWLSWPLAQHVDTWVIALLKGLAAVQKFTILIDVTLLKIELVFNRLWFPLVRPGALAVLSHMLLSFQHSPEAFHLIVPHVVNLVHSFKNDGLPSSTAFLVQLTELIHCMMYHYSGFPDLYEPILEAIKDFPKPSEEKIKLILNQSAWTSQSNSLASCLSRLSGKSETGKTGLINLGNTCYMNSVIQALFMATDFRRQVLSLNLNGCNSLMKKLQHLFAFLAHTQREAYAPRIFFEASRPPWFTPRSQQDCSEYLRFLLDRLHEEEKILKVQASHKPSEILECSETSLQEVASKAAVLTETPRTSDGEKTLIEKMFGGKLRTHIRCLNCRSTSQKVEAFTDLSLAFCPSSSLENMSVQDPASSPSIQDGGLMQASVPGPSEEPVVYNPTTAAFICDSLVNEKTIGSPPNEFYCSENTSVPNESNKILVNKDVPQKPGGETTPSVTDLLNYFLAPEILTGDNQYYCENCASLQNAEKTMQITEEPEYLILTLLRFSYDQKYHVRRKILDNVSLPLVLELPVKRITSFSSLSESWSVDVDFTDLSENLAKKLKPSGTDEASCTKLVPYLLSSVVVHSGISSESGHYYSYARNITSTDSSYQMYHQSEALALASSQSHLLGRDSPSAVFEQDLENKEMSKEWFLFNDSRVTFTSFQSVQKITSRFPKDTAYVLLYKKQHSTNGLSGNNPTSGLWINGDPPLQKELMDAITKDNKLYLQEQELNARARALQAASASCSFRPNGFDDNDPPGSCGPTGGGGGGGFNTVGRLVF
Method in brief: as §1

USP39 = target: T3, USP39 (UniProt Q53GS9)
T3 sequence (whole entry): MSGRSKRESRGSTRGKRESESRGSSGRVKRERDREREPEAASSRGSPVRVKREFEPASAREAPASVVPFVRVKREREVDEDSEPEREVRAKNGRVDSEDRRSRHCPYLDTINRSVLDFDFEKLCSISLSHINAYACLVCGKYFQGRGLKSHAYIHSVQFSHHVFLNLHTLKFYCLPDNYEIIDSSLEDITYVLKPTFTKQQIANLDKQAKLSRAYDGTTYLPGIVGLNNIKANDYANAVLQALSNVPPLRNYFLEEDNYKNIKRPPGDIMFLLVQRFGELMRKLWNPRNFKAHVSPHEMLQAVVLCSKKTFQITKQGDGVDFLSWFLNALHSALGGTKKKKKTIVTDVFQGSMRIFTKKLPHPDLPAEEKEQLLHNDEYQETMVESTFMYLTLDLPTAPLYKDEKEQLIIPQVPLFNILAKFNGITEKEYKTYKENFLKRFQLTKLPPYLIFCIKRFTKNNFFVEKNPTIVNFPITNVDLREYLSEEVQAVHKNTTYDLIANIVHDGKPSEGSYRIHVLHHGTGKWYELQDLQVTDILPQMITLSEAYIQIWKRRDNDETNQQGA
Method in brief: as §1

USP4 = target: T4, USP4 (UniProt Q13107)
T4 sequence (whole entry): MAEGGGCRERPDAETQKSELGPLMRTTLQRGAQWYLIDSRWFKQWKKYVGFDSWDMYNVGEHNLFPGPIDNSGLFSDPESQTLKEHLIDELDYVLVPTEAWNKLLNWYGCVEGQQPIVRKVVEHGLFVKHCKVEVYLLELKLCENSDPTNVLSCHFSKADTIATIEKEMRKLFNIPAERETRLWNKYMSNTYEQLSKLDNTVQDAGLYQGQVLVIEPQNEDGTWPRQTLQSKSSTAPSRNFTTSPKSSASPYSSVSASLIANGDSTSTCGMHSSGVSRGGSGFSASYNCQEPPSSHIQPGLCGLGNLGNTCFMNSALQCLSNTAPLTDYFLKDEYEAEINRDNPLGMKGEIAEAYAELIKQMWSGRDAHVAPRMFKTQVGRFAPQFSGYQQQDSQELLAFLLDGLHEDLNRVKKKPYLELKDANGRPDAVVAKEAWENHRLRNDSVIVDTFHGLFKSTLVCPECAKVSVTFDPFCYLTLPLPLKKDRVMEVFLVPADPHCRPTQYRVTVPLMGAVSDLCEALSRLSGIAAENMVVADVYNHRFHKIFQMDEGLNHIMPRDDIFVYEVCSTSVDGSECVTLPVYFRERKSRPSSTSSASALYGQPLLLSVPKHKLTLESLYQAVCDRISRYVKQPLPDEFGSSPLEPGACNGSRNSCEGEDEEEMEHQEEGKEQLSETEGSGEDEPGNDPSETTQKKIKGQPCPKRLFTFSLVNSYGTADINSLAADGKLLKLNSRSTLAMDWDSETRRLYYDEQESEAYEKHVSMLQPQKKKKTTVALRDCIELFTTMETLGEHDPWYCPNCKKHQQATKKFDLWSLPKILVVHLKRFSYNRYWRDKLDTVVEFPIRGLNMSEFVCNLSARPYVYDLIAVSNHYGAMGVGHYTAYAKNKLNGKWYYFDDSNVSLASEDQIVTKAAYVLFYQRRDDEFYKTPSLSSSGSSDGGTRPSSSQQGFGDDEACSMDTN
Method in brief: as §1

Measured: log2 ratio of Biotin-Ahx-Ub-VS probe labelling

Sequence of USP34 (Q70CQ2 whole entry, the tested form may be a part): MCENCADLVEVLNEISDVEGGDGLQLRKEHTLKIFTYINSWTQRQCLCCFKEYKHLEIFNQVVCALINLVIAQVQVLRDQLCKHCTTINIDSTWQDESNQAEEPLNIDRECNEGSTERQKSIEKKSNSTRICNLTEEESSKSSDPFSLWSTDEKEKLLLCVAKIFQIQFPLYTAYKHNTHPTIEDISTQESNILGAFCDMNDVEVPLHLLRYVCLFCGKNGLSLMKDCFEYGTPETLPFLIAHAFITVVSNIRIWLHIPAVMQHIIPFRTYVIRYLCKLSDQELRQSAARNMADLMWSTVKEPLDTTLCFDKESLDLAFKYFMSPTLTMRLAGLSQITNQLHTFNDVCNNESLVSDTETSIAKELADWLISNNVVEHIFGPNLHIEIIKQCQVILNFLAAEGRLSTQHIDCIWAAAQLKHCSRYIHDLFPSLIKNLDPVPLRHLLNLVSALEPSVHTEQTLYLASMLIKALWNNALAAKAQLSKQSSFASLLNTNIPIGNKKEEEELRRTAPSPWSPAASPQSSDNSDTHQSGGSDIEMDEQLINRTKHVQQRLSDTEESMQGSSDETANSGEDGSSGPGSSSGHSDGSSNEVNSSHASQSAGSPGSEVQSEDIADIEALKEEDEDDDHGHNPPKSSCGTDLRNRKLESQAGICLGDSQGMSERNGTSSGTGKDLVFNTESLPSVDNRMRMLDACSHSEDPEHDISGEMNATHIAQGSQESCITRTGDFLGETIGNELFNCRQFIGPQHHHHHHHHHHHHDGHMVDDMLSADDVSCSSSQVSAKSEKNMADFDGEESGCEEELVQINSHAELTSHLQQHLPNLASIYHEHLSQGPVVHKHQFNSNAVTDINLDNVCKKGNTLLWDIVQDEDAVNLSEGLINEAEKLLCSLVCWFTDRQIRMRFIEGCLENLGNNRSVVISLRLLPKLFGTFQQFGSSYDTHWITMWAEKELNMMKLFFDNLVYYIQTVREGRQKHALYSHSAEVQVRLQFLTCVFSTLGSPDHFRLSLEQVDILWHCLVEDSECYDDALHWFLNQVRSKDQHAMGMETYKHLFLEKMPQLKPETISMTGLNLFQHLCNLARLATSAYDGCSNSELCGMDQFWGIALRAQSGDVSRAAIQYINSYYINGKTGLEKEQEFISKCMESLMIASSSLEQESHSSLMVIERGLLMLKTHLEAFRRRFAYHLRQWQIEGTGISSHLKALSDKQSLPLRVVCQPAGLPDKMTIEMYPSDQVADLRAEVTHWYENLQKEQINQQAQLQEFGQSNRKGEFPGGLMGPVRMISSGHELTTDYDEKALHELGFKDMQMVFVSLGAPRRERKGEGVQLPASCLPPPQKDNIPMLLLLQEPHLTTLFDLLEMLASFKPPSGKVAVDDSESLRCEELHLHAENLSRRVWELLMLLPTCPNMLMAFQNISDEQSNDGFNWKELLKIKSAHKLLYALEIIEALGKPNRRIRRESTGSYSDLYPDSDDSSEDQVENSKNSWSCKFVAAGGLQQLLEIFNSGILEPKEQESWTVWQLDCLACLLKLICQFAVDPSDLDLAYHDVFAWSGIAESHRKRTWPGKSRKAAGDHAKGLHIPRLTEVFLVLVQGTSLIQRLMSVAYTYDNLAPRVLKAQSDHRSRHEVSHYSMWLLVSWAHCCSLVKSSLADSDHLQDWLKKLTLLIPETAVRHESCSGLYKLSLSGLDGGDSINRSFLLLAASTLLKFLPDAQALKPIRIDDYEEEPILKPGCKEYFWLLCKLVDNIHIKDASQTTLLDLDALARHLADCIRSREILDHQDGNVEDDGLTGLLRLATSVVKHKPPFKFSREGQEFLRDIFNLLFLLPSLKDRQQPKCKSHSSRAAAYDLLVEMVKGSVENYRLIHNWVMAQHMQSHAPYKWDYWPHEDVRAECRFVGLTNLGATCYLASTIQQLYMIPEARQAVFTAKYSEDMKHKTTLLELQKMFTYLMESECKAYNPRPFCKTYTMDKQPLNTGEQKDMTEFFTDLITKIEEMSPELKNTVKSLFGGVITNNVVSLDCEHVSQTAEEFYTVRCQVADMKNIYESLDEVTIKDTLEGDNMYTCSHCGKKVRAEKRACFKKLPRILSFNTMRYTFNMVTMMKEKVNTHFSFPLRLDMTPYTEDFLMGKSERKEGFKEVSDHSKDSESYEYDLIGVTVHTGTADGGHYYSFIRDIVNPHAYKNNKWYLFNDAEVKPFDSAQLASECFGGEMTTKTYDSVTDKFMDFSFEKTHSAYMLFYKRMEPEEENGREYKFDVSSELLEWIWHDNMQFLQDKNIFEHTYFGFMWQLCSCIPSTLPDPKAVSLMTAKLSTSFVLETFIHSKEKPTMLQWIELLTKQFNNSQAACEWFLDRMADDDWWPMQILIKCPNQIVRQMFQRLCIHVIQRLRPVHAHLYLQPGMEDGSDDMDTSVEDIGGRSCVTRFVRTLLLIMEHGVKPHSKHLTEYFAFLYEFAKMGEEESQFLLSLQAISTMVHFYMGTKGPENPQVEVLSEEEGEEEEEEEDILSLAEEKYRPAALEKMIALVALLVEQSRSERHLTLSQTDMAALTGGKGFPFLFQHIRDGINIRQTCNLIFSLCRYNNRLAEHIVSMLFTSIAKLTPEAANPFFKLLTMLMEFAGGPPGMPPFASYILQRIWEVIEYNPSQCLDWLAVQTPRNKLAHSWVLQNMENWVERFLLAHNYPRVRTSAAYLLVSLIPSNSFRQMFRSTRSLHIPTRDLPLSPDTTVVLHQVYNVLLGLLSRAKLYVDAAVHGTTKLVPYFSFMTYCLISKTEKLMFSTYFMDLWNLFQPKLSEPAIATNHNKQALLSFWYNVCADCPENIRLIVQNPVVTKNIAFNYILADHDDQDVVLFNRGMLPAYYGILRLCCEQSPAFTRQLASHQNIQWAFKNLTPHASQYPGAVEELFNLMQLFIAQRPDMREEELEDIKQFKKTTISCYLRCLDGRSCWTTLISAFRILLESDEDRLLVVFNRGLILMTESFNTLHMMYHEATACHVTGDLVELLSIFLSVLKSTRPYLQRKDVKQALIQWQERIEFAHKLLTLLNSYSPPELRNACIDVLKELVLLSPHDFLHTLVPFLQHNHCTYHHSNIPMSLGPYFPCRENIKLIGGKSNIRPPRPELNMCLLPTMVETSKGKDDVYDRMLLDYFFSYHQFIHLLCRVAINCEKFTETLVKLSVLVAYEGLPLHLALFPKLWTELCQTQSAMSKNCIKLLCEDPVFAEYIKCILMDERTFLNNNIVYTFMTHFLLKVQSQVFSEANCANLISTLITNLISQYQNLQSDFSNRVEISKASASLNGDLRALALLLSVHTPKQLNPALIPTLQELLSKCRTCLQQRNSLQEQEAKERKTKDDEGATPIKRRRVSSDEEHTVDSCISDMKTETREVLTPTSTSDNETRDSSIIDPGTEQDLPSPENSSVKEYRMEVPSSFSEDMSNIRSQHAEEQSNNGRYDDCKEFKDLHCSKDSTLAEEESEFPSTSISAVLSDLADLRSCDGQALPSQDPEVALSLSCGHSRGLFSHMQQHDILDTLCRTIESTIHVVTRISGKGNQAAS

Cn1cc(CN(Cc2ccc(Cl)cc2)C(=O)CCl)cn1
inactive: USP34 -0.228 | USP36 0.253 | USP38 -0.245 | USP39 -0.193 | USP4 -0.316
